The record followed here is the supplement of paper PMC10849652.

About 7,900 targets were measured; listed, in parts, are those with a hit and a random draw of the rest. About 0.6% of all pairs of compound and target were hits.

Chain of UniProt Q9H300 (Q9H300 whole entry, looked up): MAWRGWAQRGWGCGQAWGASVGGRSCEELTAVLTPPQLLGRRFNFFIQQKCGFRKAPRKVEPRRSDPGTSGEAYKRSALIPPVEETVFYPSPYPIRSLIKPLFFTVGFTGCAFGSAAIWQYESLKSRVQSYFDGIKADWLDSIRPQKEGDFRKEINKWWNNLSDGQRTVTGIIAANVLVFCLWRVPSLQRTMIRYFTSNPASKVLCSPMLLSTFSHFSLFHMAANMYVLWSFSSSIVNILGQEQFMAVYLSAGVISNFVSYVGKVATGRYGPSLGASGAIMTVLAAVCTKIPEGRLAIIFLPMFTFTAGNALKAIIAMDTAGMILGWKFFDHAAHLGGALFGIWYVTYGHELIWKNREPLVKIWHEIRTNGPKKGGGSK
Chain of UniProt Q15257 (Q15257 whole entry, looked up): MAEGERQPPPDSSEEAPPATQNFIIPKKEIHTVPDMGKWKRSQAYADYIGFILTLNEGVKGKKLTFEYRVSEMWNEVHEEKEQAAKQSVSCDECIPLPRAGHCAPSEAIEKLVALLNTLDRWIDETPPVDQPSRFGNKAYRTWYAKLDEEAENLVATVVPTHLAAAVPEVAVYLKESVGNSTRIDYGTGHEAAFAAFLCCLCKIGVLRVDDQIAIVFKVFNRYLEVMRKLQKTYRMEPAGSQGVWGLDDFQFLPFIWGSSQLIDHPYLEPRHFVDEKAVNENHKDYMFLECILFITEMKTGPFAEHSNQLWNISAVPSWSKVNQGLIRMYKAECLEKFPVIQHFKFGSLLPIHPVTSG
Chain of UniProt P25788 (P25788 whole entry, looked up): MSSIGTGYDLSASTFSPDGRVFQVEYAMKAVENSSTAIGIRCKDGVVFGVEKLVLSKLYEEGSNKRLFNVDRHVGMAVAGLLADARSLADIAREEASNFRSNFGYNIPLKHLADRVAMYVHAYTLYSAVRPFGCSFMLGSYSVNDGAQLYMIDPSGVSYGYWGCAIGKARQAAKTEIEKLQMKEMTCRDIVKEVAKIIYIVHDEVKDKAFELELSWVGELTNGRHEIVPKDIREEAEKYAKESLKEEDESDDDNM
Chain of UniProt O15067 (O15067 whole entry, looked up): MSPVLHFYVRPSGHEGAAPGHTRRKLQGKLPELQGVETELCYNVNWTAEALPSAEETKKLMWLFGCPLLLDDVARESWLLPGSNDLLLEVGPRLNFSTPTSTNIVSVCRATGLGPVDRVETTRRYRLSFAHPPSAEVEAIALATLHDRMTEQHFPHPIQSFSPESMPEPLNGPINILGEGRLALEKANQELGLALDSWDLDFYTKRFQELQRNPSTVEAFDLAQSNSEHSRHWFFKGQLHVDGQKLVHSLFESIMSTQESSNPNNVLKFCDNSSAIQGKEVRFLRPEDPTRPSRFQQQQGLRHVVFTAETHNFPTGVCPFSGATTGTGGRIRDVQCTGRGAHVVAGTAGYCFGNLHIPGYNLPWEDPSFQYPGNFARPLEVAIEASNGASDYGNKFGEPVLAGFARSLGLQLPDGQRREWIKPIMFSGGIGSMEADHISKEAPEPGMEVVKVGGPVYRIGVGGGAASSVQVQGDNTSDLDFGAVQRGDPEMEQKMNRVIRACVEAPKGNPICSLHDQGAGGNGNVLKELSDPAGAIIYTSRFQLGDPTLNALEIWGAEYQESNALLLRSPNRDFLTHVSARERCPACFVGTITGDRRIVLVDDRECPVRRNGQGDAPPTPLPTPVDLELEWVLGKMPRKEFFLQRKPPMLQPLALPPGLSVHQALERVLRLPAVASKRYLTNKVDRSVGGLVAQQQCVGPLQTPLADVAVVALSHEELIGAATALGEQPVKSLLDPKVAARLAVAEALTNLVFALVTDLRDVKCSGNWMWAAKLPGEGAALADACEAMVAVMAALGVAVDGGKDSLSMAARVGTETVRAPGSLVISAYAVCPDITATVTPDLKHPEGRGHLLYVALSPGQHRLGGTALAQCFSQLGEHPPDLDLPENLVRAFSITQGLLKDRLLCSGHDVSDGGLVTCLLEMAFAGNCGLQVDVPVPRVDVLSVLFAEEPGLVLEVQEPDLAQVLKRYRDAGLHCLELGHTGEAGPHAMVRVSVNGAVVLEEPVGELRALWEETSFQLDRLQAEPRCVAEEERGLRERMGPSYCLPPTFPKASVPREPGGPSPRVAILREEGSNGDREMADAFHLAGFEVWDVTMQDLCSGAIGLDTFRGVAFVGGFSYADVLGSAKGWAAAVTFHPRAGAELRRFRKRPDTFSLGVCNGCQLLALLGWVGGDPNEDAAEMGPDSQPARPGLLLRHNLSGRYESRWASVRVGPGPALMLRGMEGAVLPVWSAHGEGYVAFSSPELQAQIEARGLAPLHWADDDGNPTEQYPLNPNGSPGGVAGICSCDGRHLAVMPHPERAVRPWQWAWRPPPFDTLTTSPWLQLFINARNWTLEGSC
Chain of UniProt P49643 (P49643 whole entry, looked up): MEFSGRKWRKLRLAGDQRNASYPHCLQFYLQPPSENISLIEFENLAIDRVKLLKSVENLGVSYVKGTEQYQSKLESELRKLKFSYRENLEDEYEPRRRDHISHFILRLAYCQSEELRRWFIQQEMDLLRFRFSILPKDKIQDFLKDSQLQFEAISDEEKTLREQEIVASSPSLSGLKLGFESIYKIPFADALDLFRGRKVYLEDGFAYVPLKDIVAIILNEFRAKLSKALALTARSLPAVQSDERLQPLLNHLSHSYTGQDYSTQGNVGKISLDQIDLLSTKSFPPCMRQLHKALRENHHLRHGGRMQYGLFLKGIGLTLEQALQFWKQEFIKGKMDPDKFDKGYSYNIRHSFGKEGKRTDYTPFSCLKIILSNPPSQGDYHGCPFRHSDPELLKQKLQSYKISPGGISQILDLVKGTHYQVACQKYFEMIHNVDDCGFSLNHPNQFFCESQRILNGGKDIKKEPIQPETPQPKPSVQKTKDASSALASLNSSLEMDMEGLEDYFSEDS
Chain of UniProt O95602 (O95602 whole entry, looked up): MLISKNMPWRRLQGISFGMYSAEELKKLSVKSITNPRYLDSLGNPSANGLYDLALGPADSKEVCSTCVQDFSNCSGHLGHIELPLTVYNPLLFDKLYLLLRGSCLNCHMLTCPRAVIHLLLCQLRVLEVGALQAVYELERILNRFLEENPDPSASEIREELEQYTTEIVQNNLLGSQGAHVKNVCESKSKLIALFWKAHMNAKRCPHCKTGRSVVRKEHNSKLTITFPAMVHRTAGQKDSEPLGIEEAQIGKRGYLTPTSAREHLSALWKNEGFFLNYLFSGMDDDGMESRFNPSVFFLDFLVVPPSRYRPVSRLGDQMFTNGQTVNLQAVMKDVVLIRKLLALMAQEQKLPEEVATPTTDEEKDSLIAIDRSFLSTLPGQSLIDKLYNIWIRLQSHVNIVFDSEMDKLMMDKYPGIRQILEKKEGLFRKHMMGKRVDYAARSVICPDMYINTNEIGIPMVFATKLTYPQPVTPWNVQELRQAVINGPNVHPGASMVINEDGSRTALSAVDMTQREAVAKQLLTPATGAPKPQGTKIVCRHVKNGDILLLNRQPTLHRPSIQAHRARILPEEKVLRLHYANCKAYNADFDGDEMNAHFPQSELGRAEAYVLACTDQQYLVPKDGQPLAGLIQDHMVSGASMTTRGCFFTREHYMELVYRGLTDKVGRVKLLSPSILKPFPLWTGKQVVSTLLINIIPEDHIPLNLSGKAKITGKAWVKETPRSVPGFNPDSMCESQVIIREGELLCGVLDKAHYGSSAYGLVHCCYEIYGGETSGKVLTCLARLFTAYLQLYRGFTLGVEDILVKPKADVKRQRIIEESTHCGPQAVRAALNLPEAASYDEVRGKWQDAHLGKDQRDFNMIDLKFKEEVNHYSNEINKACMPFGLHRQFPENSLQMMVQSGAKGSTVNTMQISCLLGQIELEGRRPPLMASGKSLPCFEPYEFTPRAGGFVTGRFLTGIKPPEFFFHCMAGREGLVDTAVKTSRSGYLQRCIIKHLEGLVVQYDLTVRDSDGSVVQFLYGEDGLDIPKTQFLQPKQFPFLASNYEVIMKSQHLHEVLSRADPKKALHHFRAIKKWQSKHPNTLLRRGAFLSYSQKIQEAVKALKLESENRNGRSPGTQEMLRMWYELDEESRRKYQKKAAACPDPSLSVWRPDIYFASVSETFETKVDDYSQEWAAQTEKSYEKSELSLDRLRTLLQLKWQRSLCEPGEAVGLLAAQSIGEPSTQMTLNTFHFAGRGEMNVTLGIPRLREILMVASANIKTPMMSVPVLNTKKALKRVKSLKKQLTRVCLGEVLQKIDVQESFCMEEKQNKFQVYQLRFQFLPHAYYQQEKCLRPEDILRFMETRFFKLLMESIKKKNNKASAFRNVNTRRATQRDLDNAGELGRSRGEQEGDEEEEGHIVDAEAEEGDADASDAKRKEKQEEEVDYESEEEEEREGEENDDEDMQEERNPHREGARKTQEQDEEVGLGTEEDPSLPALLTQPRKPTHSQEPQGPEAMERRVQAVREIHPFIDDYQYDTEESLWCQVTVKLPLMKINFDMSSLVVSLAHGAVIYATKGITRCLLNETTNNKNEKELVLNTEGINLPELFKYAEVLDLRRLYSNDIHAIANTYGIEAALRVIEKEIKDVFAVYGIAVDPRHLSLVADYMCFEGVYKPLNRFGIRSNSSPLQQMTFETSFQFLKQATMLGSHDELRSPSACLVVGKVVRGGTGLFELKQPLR
Chain of UniProt Q16537 (Q16537 whole entry, looked up): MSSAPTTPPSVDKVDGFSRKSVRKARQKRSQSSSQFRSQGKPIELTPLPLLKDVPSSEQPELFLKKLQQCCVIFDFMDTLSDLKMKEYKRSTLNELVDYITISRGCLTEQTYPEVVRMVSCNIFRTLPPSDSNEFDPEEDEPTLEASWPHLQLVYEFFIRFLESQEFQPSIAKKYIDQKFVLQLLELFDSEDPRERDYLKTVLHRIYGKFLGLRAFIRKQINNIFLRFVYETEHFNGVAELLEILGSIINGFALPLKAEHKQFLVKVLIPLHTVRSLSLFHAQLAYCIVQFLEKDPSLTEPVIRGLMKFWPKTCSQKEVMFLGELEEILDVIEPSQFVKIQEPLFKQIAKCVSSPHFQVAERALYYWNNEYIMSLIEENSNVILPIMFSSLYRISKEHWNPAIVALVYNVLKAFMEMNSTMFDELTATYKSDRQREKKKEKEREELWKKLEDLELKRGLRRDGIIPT

Compound in the assay: CNC(=O)c1ccc(Nc2ncc(C(F)(F)F)c(NCc3nccnc3N(C)S(C)(=O)=O)n2)cc1 [defactinib]
As to the kind of experiment: log2 fold change, soluble protein after heating vs DMSO (PISA); higher = thermal stabilisation; K562 cells, 10 uM, 30 min; active = over 0.2 and 3.5 SD of the protein, either way, in both replicates (recomputed). The procedure, abridged: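 Thermal stability values are relative to control samples and come from duplicates. They are expressed as log2 fold changes. For measurement, K562 cells (2×10^6 cells/mL) received 10 μM compound for 30 min, and aliquots were heated for 3 min over 48°C-58°C, pooled, and extracted at 4°C in PBS with 0.5% NP-40. Soluble protein, the supernatant after 21,000xg for 90 min, was quantified by TMTpro 16plex LC-MS/MS with equalised channel sums.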
For PYGL (UniProt P06737), the log2 fold change was -0.039 (inactive). POTEI (UniProt P0CG38): the log2 fold change is -0.026 (inactive). Next, POLR1A (UniProt O95602): -0.011 (inactive); POMP (UniProt Q9Y244): -0.014 (inactive). PPP2R5E (UniProt Q16537): the log2 fold change was -0.025 (inactive). Consider PSMA3 (UniProt P25788), for which the log2 fold change is 0.048 (inactive). With PRPF3 (UniProt O43395), the log2 fold change is -0.239 (inactive).

For PNPLA8 (UniProt Q9NP80), the log2 fold change was -0.051 (inactive). As for PRMT3 (UniProt O60678), the log2 fold change is -0.005 (inactive). As for PRIM2 (UniProt P49643), the log2 fold change is -0.127 (inactive). For PFAS (UniProt O15067), the log2 fold change was -0.029 (inactive).

As for PARL (UniProt Q9H300), the log2 fold change is -0.011 (inactive). Then PDPK1 (UniProt O15530), with -0.025 (inactive); and PTPA (UniProt Q15257), with -0.033 (inactive).
